Reference: PubChem BioAssay (Tox21)
Results filed as inconclusive are left out. Activity calls are given as the source filed them. Calls come from the whole dose curve. Residues, ends and D or L forms follow the SMILES beside them.

What follows are compounds tested against Acetylcholinesterase (Homo sapiens) (UniProt P22303) (assay: Acetylcholinesterase (AChE) small molecule antagonists: colormetric cell-based qHTS assay (AID 1347395; note: nearly all actives have a fitted effect of over 30% in size)). Details: SH-SY5Y cells AChE activity, colorimetric (Ellman); series mostly up to 115 µM; activity, negative = inhibition: at the top concentration.
Sequence of Acetylcholinesterase (Homo sapiens) (P22303 whole entry, looked up): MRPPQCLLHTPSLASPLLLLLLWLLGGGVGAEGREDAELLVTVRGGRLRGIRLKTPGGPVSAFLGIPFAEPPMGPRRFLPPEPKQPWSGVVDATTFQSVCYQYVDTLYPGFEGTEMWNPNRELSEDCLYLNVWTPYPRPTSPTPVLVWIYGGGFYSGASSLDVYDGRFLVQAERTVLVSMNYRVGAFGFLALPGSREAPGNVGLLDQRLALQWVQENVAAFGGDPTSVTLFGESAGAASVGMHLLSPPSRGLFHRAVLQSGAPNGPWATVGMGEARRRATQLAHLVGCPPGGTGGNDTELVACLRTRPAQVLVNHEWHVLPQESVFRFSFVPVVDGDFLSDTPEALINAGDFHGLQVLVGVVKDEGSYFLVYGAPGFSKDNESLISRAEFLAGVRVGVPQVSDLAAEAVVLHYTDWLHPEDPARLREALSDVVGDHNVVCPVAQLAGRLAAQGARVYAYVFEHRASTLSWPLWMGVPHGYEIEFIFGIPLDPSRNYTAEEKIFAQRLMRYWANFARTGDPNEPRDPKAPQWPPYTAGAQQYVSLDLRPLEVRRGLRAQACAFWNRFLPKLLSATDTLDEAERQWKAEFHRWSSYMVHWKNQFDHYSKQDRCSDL
Procedure, shortened: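 SH-SY5Y cells, plated overnight at 37 C, were exposed to compounds for 30 min at 37 C and 5% CO2. Acetylthiocholine plus DTNB was then added, and thiocholine from endogenous AChE was quantified colorimetrically after 90 min at 37 C.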
% is set by controls: 0 for no effect and ±100 for the full control effect.

SMILES | activity, negative = inhibition | Potency | outcome
O=C(c1ccccc1)c1ccc(O)cc1 | 2.15% (inactive) |  | 
O=[N+]([O-])c1cccc(S(=O)(=O)O)c1 | 2.99% (inactive) |  | 
CC(COC(=O)c1ccccc1)OC(=O)c1ccccc1 (stereo not given) | -1.16% (inactive) |  | 
O=C(O)[C@H](O)[C@@H](O)[C@H](O[C@@H]1O[C@H](CO)[C@H](O)[C@H](O)[C@H]1O)[C@H](O)CO | 0.0881% [at 52.9 µM] (inactive) |  | 
COC(=O)CC(=O)OC |  | inactive | 
CC(C)NC(=O)NC(C)C | 3.87% (inactive) |  | 
O=C(O)CC(=O)C(=O)O | -2.05% (inactive) |  | 
Cc1cc(NC(=O)C2=C(O)c3ccccc3S(=O)(=O)N2C)no1 | 0.786% [at 52.9 µM] (inactive) |  | 
C[C@]12C(=O)OC(=O)[C@H]1[C@H]1C=C[C@@H]2C1 | 2.88% (inactive) |  | 
CC(=O)Nc1ccc(C)c(Cl)c1 | 2.63% (inactive) |  | 
CCC(=O)OC(C)c1ccccc1 (stereo not given) | 2.1% (inactive) |  | 
CCCCCCCCC/C=C/CC1CC(=O)OC1=O (stereo not given) |  | inactive | 
CCCCCCCCCCCC(=O)OCC(C)OC(=O)CCCCC(=O)O (stereo not given) | -0.279% [at 52.9 µM] (inactive) |  | 
Nc1nc2ccccc2[nH]1 |  | inactive | 
CCOc1cc(NC(C)=O)ccc1C(=O)OC | 0.773% [at 52.9 µM] (inactive) |  | 
C=CC(C)(C)CC(=O)OC | -1.07% (inactive) |  | 
N[C@H](Cc1c[nH]c2ccccc12)C(=O)O |  | inactive | 
CC(C)(C)C(=O)CC(=O)C(C)(C)C | 0.948% (inactive) |  | 
N/C(=N\N=C\c1ccc(Cl)cc1)N/N=C/c1ccc(Cl)cc1 | -1.91% [at 52.9 µM] (inactive) |  | 
CC(=O)N(CC(O)CN(C(C)=O)c1c(I)c(C(=O)NCC(O)CO)c(I)c(C(=O)NCC(O)CO)c1I)c1c(I)c(C(=O)NCC(O)CO)c(I)c(C(=O)NCC(O)CO)c1I (stereo not given) | -2.2% [at 52.9 µM] (inactive) |  | 

SMILES | activity, negative = inhibition | Potency | outcome
C=C(C)[C@H]1CC=C(C)C(=O)C1 |  | inactive | 
OC[C@H]1O[C@@H]2O[C@H]3[C@H](O)[C@@H](O)[C@@H](O[C@H]4[C@H](O)[C@@H](O)[C@@H](O[C@H]5[C@H](O)[C@@H](O)[C@@H](O[C@H]6[C@H](O)[C@@H](O)[C@@H](O[C@H]7[C@H](O)[C@@H](O)[C@@H](O[C@H]1[C@H](O)[C@H]2O)O[C@@H]7CO)O[C@@H]6CO)O[C@@H]5CO)O[C@@H]4CO)O[C@@H]3CO |  | inactive | 
CN1CCC(=C2c3ccccc3C=Cc3ccccc32)CC1 | 3.28% [at 52.9 µM] (inactive) |  | 
CC(=O)O[C@@]12CO[C@@H]1C[C@H](O)[C@@]1(C)C(=O)[C@H](O)C3=C(C)[C@@H](OC(=O)[C@H](O)[C@@H](NC(=O)OC(C)(C)C)c4ccccc4)C[C@@](O)([C@@H](OC(=O)c4ccccc4)[C@H]21)C3(C)C | 0.878% [at 52.9 µM] (inactive) |  | 
O=C(O)c1ccccc1[N+](=O)[O-] | 0.623% (inactive) |  | 
C=CC(=O)Nc1cc2c(Nc3ccc(F)c(Cl)c3)ncnc2cc1OCCCN1CCOCC1 | 0.264% [at 52.9 µM] (inactive) |  | 
OC[C@H]1O[C@@H](n2cnc3c(=S)nc[nH]c32)[C@H](O)[C@@H]1O | 1.1% [at 52.9 µM] (inactive) |  | 
Cc1c(Nc2ncccc2C(=O)O)cccc1C(F)(F)F | 1.26% [at 52.9 µM] (inactive) |  | 
CCc1nccnc1CC | 2.95% [at 23.6 µM] (inactive) |  | 
CC1COc2ccccc2N1C(=O)C(Cl)Cl (stereo not given) | -2.1% (inactive) |  | 
C[C@@H](CN1CC(=O)NC(=O)C1)N1CC(=O)NC(=O)C1 | -2.1% [at 52.9 µM] (inactive) |  | 
CC(C)(C)C1CCCCC1O (stereo not given) | 8.9% (inactive) |  | 
CCOc1ccccc1OCC1CNCCO1 (stereo not given) |  |  | inactive
C=CCOC(=O)CCCCCC | 1.89% (inactive) |  | 
CCCCCCCCCC=O | 1.99% (inactive) |  | 
C[N+]1(C)[C@@H]2CC(OC(=O)[C@H](CO)c3ccccc3)C[C@H]1[C@@H]1O[C@@H]12 (stereo not given in full) | 2.13% [at 52.9 µM] (inactive) |  | 
O=C(NS(=O)(=O)/C=C/c1ccccc1)c1ccc(F)cc1Cl | 4.74% (inactive) |  | 
CCC(C)n1ncn(-c2ccc(N3CCN(c4ccc(OC[C@H]5CO[C@](Cn6cncn6)(c6ccc(Cl)cc6Cl)O5)cc4)CC3)cc2)c1=O (stereo not given in full) | -0.44% [at 52.9 µM] (inactive) |  | 
COC(=O)[C@H](Cc1ccccc1)NC(=O)[C@@H](N)CC(=O)O (H-Asp-Phe-OMe) |  | inactive | 
CCCCN1C[C@H](O)[C@@H](O)[C@H](O)[C@H]1CO | -1.66% [at 52.9 µM] (inactive) |  | 
